From PubChem BioAssay (NCATS)
Inconclusive results are not listed. The source made the active and inactive calls. Calls come from the whole dose curve; as a rule, active = well fitted curve in the direction sought with a large enough effect; inconclusive = small, poorly fitted or top-dose-only effect, or another doubt; inactive = no such curve, though single readings can be large; an effect the other way counts as inactive or inconclusive.

How the values were obtained:
[1] = target: Cellular tumor antigen p53 (Homo sapiens) (UniProt P04637); experiment: Primary qHTS for small molecule compounds that upregulate eGFP-tagged delta133p53alpha (in N-terminal) cells. (AID 2060322); conditions: NCI-H358 eGFP-delta133p53alpha fluorescence, 24 h; activation: hits give high values;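 note: cells pre-induced with doxycycline then dosed without doxycycline; series mostly up to about 56 µM; 0% = DMSO vehicle and 100% = reference activator; nearly all actives have a fitted effect of over 75% in size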
Sequence of Cellular tumor antigen p53 (Homo sapiens) (P04637 whole entry, looked up): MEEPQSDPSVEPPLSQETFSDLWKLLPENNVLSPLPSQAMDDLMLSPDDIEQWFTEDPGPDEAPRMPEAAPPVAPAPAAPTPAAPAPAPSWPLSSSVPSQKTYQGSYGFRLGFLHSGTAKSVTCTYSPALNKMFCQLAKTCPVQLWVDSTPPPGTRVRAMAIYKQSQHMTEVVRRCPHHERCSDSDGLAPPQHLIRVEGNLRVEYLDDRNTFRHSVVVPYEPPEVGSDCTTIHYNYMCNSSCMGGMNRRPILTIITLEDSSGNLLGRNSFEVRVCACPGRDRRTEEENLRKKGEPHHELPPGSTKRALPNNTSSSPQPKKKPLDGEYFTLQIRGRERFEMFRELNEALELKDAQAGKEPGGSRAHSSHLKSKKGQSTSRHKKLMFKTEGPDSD
Procedure, shortened: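 NCI-H358 cells pre-induced 24 h with 10 ng/ml doxycycline for eGFP-delta133p53alpha, plated dox-free and exposed 24 h at 37C to titrated compounds. Fixed, Hoechst-stained; gated GFP peak intensity by laser scanning cytometry, normalized to DMSO (0%) and 57.5 uM 5-azacytidine (100%).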

[2] = target: Aldehyde dehydrogenase, mitochondrial (Homo sapiens) (UniProt P05091); experiment: qHTS for Inhibitors of the Aldehyde Dehydrogenase Family (ALDH2) Primary screen (AID 2061308);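 note: plate controls were vehicle for no effect and reference inhibitor for full effect; nearly all actives have a fitted effect of over 55% in size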
[3] = target: Retinaldehyde dehydrogenase 3 (Homo sapiens) (UniProt P47895); experiment: qHTS for Inhibitors of the Aldehyde Dehydrogenase Family (ALDH1A3) Primary screen (AID 2061315);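 note: plate controls were DMSO vehicle for no effect and reference inhibitor for full effect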

CCC[C@@H]1C[C@@H](C(=O)N[C@@H]([C@H]2O[C@H](SC)[C@H](OP(=O)(O)O)[C@@H](O)[C@H]2O)[C@H](C)Cl)N(C)C1
inactive: activation [1] 13.4% | Potency [2] | Potency [3]

COc1ccccc1C(=O)Nc1cccc(NC(=O)c2cccc(C)c2)c1
inactive: activation [1] -11.7% | Potency [2] | Potency [3]

C[C@@H]1CCC2C(C)(C)[C@H](O)CC[C@]2(C)[C@@]12Cc1c(O)cc3c(c1O2)CNC3=O (some centres not stated)
inactive: activation [1] -20.6% | Potency [2] | Potency [3]

COc1cc(CCC2=NN=C(NC(=O)c3ccc(N4C[C@@H](C)N[C@@H](C)C4)cc3)C2)cc(OC)c1
inactive: activation [1] -0.333% | Potency [2] | Potency [3]

CC(=O)OC1CC(=O)C2(C)C3CC4=C(OC(C)CC4=O)OC3(C)CCC2C1(C)C (configuration not stated)
inactive: activation [1] -6.11% | Potency [2] | Potency [3]

C=C1C(O)CC2C(C(=O)O)=COC(O[C@@H]3O[C@H](COC(=O)/C=C/c4ccc(O)cc4)[C@@H](O)[C@H](O)[C@H]3O)C12 (some centres not stated)
inactive: activation [1] -6.87% | Potency [2] | Potency [3]

COC1CC(=O)CCC(C)OC(=O)CC1O (configuration not stated)
inactive: activation [1] -6.87% | Potency [2] | Potency [3]

CC1(O)CCC2C(C3C1CCC3(C)O)C2(C)C (configuration not stated)
inactive: activation [1] -1.79% | Potency [2] | Potency [3]

COC(=O)[C@]1(C)CCC[C@@]2(C)C(=O)CC[C@H]3C(=O)C=C(CC[C@@H]21)C3O (some centres not stated)
inactive: activation [1] 1.53% | Potency [2] | Potency [3]

C=C1C(O)C(OC(=O)c2ccccc2)C2C(C)(C(=O)O)CCCC2(C)C1CC/C(C)=C\CO (configuration not stated)
inactive: activation [1] 11.5% | Potency [2] | Potency [3]

Cn1nc(C(C)(C)C)cc1C(=O)N[C@@H](Cc1cccc(Cl)c1)C(=O)NCC#N
inactive: activation [1] -7% | Potency [2] | Potency [3]

C=C1CC23CCC4[C@@](C)(CCC[C@@]4(C)C(=O)O)C2CCC1C3 (some centres not stated)
inactive: activation [1] 6.25% | Potency [2] | Potency [3]

CC(C)=CCC[C@](C)(O)[C@H]1CC[C@]2(C)[C@@H]1[C@H](O)CC1[C@@]3(C)CC[C@H](O)C(C)(C)C3[C@@H](O[C@@H]3O[C@H](CO)[C@@H](O)[C@H](O)[C@H]3O[C@@H]3OC[C@@H](O)[C@H](O)[C@H]3O)C[C@]12C (some centres not stated)
inactive: activation [1] -16.8% | Potency [2] | Potency [3]

CC(=O)OC1C(=O)C2C3OCC4=C3[C@@](C)(CC[C@@H]4O)CC[C@]2(C)[C@H]1C(C)C (some centres not stated)
inactive: activation [1] -14.5% | Potency [2] | Potency [3]

COC(=O)C1=COC(OC2OC(CO)C(O)C(O)C2O)C2C(COC(=O)/C=C/c3ccc(O)cc3)C(O)C(O)C12 (configuration not stated)
inactive: activation [1] -6.87% | Potency [2] | Potency [3]

CC(C)CC1NC(=O)C(C)NC(=O)C(CC(C)C)OC(=O)CCCNC1=O (configuration not stated)
inactive: activation [1] -2.68% | Potency [2] | Potency [3]

Cc1csc(NC(=O)c2ccc(COc3cccc(Cl)c3)o2)n1
inactive: activation [1] -9.67% | Potency [2] | Potency [3]

Cn1cc(-c2ccc3nnc(Sc4ccc5nn(C)cc5c4)n3n2)cn1
inactive: activation [1] -4.46% | Potency [2] | Potency [3]

CC12CCC3c4ccc(O)cc4CCC3C1CCC2OC1OC(C(=O)O)C(O)C(O)C1O (configuration not stated)
inactive: activation [1] -11.7% | Potency [2] | Potency [3]

CCOP(=O)(Cc1ccc(C(=O)Nc2ccc(Br)cc2C#N)cc1)OCC
inactive: activation [1] 2.33% | Potency [2] | Potency [3]

C[C@@H]1O[C@@H](O[C@@H]2[C@@H](O)[C@H](O[C@H]3[C@H](O[C@H]4CC[C@@]5(C)C(CC[C@]6(C)C5CC=C5[C@@H]7CC(C)(C)CC[C@]7(C(=O)O[C@@H]7O[C@H](CO)[C@@H](O)[C@H](O)[C@H]7O[C@@H]7O[C@@H](C)[C@H](O[C@@H]8O[C@@H](C)[C@H](O)[C@@H](O)[C@H]8O)[C@@H](O)[C@H]7O)CC[C@]56C)[C@@]4(C)CO)O[C@H](C(=O)O)[C@@H](O)[C@@H]3O)O[C@H](CO)[C@H]2O)[C@H](O)[C@H](O)[C@H]1O (some centres not stated)
inactive: activation [1] -9.16% | activity change, negative = inhibition [2] 7.29% [at 11.2 µM] | activity change, negative = inhibition [3] -3.36% [at 11.2 µM]

O=c1ccn(C2OC(CO)C(O)C2O)c(=O)[nH]1 (configuration not stated)
inactive: activation [1] 17.6% | Potency [2] | Potency [3]

C/C=C(/C)C(=O)O[C@H]1C=C(C)C[C@H](OC(=O)c2ccc(O)cc2)C2[C@](O)(C(C)C)CC[C@@]21C (some centres not stated)
inactive: activation [1] -5.34% | Potency [2] | Potency [3]

C/C=C/C[C@@H](C)[C@@H](O)[C@H]1C(=O)N[C@@H](CC)C(=O)N(C)CC(=O)N(C)[C@@H](CC(C)C)C(=O)N[C@@H](C(C)C)C(=O)N(C)[C@@H](CC(C)C)C(=O)N[C@@H](C)C(=O)N[C@H](C)C(=O)N(C)[C@@H](CC(C)C)C(=O)N(C)[C@@H](CC(C)C)C(=O)N(C)[C@H](C(C)C)C(=O)N1C
inactive: activation [1] 11.5% | Potency [2] | Potency [3]
